This is an account of results in PubChem BioAssay (EPA / NIEHS).

Where “and” joins values, the source holds several entries; their conditions need not be identical. Equal values may be shown once. The source holds several records for some structures; these can differ, active in one and inactive in another. Calls of active or inactive are those of the source. How the source made its calls: active means hit-call score of the fitted dose curve at least 0.9, where 1 is the maximum; inactive means score below 0.9.

The AC50 is the concentration giving half of the maximal activity seen.

Read-out in the test: Matrix Metallopeptidase 1 (MMP1), MMP1 (gene 4312)
Nature of the test: BSK_hDFCGF_MMP1: BioMAP Diversity Plus: hDFCGF Assay for Matrix Metallopeptidase 1 (MMP1) Biomarker Activity (AID 2283064). Particulars: primary human foreskin fibroblasts; actives raise or lower the signal. As for the experimental part: BSK_hDFCGF is a cell-based, multiplexed-readout assay that uses foreskin fibroblast, a human skin primary cell, with measurements taken at 24 hours after chemical dosing in a 96-well plate.BSK_hDFCGF_MMP1 is an assay component measured in the BSK_hDFCGF assay. It measures MMP-1 antibody related to regulation of gene expression using ELISA technology.Data from the assay component BSK_hDFCGF_MMP1 was analyzed into 1 assay endpoint. This assay endpoint, BSK_hDFCGF_MMP1, was analyzed with bidirectional fitting relative to DMSO as the negative control and baseline of activity. Using a type of binding reporter, gain or loss-of-signal activity can be used to understand changes in the signaling as they relate to the gene MMP1. Furthermore, this assay endpoint can be referred to as a primary readout, because this assay has produced multiple assay endpoints where this one serves a signaling function. To generalize the intended target to other relatable targets, this assay endpoint is annotated to the protease intended target family, where the subfamily is matrix metalloproteinase.
The levels of cell surface (or secreted, indicated by the prefix "s") biomarker endpoints were measured by ELISA. Overt cytotoxicity to cells in confluent adherent cultures (all systems other than the BT system) was assessed by measuring total protein levels using sulforhodamine B (SRB) staining in parallel cultures at the time of biomarker measurements, indicated as SRB endpoints. For proliferation assays for adherent cell types, individual cell types are cultured at sub-confluence and relative cell numbers quantified by SRB staining at time points optimized for each system (48 h: 3C and CASM3C systems; 72 h: BT and HDF3CGF systems; 96 h: SAg system). SRB was performed by staining cells with 0.1% SRB after fixation with 10% TCA and reading wells at 560 nm.Viability and proliferation of PBMC (T cells) was quantified by Alamar Blue reduction for the SAg and BT systems. For PBMC viability (referred to as PBMC Cytotoxicity within the assay endpoint names), cells were plated (75,000/well in a 96-well plate) and then chemical samples added for 1 h before addition of activators, SEB and TSST-1 (20 ng/mL final concentration each). Cells were incubated for 90 h. Then, Alamar Blue (20 uL/well) (Invitrogen, Cat DAL1100) was added for 6 h, and the plates were read with a fluorescence microplate reader at 546/580 nm (excitation/emission). For PBMC proliferation, cells were plated and activated as above but incubated for only 16 h prior to addition of Alamar Blue. Plates were read after 6 h.
On to `Clc1ccc(Cl)c(Cl)c1`, for which the result was inactive.

As to `Nc1ccc(Cl)cc1N`, the result was inactive.

Turning to `CC(C)COC(=O)c1ccccc1C(=O)OCC(C)C`, the outcome was inactive.

For the compound `Nc1cc(Cl)cc(C(=O)O)c1Cl`, the result was inactive.

In the case of `C1=Cc2cccc3cccc1c23`, the result was inactive.

Regarding `Oc1ccc2ccc3cccc4ccc1c2c34`, the result was inactive.

Take `Clc1ccc(C(c2ccc(Cl)cc2)C(Cl)Cl)cc1`: the AC50 is 10.8 µM (active).

In the case of `[O-][Cl+]O`, the result was inactive.

Take `CN(C)C(=O)Nc1ccc(Cl)cc1`: the outcome was inactive.

With `c1ccc2c(c1)-c1cccc3cccc-2c13`, the result was inactive.

Regarding `COc1cc(C=O)cc2c1[C@H](COC(N)=O)[C@]1(OC(C)=O)ON2C[C@H]2[C@@H]1N2C(C)=O`, the concentration at half-maximal activity (AC50) is 0.565 µM (active).

Take `c1ccc(NNc2ccccc2)cc1`: the outcome was inactive.

`CC(C)(C)C(O)(CCc1ccc(Cl)cc1)Cn1cncn1` (stereo not given): the outcome was inactive.

Consider `ClC1=C(Cl)[C@]2(Cl)[C@H]3[C@H]([C@@H]4C=C[C@H]3C4)[C@@]1(Cl)C2(Cl)Cl`, for which the AC50 was 29.9 µM (active).

For the compound `Clc1ccc(C(c2ccc(Cl)cc2)C(Cl)(Cl)Cl)cc1`, the AC50 is 14.8 µM (active).

Turning to `CS(=O)(=O)NC(=O)c1cc(Oc2ccc(C(F)(F)F)cc2Cl)ccc1[N+](=O)[O-]`, the outcome was inactive.

Take `CCCCCCCCCCCCCN1CC(C)OC(C)C1` (stereo not given): the outcome was inactive.

Regarding `CCNS(=O)(=O)C(F)(F)C(F)(F)C(F)(F)C(F)(F)C(F)(F)C(F)(F)C(F)(F)C(F)(F)F`, the AC50 was 49.2 µM (active) and 49.6 µM (active); the result was inactive.

In the case of `O=C(Nc1ccccc1)c1ccccc1I`, the result was inactive.

Turning to `Cn1cc(-c2ccccc2)c(=O)c(-c2cccc(C(F)(F)F)c2)c1`, the result was inactive.

As for `CCN(CC)N=O`, the outcome was inactive.

Consider `Nc1ccc(Oc2ccc(N)cc2)cc1`, for which the outcome was inactive.

`CCCCC(CC)COC(=O)c1ccc(C(=O)OCC(CC)CCCC)c(C(=O)OCC(CC)CCCC)c1` (stereo not given): the outcome was inactive.

On to `Cc1cc(N=Nc2ccccc2C)ccc1N`, for which the outcome was inactive.

Consider `O=Cc1ccco1`, for which the outcome was inactive.

Take `Oc1ccccc1Cl`: the result was inactive.

Consider `CN(C)c1ccccc1`, for which the result was inactive.

`CO[C@@H]1[C@H](OC(=O)NC(=O)CCl)CC[C@]2(CO2)[C@H]1[C@@]1(C)O[C@@H]1CC=C(C)C`: the AC50 is 11.6 µM (active).

Take `O=C(Oc1ccc(Br)cc1)N1CCN2CCC1CC2`: the outcome was inactive.

On to `O=C1CCCO1`, for which the result was inactive.

Consider `O=P(OCCCl)(OCCCl)OCCCl`, for which the result was inactive.

Consider `N#CC(Br)(Br)C(N)=O`, for which the result was inactive.

As to `CCCCCCCCOC(=O)c1ccc(C(=O)OCCCCCCCC)c(C(=O)OCCCCCCCC)c1`, the outcome was inactive.

As for `CCCCOC(=O)c1ccccc1C(=O)OCc1ccccc1`, the outcome was inactive.

As to `COC(=O)Nc1nc2ccccc2[nH]1`, the result was inactive.

As to `COP(=S)(OC)SCN1C(=O)c2ccccc2C1=O`, the outcome was inactive.

`C=CCc1ccc2c(c1)OCO2`: the outcome was inactive.

In the case of `CCC[CH2][Sn]([Cl])([CH2]CCC)[CH2]CCC`, the concentration at half-maximal activity (AC50) was 0.271 µM (active).

In the case of `O=C(O)C1C2CCC(O2)C1C(=O)O` (stereo not given), the result was inactive.
